Parameters in all cases: species or system human, MV4-11 + K-562 + COLO205 + SK-N-BE2 + OVCAR-8
One assay relates to CDKL5. The settings on record: read-out: apparent Kd, n = 1.
A further assay concerns FLT3. The note with it: read-out: apparent Kd, n = 1.
A further assay deals with MYLK3. The note with it: read-out: apparent Kd, n = 1.
The subject of a further assay is PRKD2. The note with it: read-out: apparent Kd, n = 1.
The test system of a further assay is ERCC2. The settings on record: read-out: apparent Kd, n = 1.
The subject of another assay is FER. The settings on record: read-out: apparent Kd, compound concentrations: 100 nM and 1000 nM (sheet 'Samples'), n = 1.
The next assay deals with PTK2B. The settings on record: read-out: apparent Kd, compound concentrations: 100 nM and 1000 nM (sheet 'Samples'), n = 1.
A further assay relates to RPS6KA6. The note with it: read-out: apparent Kd, n = 1.
For the next assay, the system named is LATS1. The settings on record: read-out: apparent Kd, n = 1.
For the next assay, the system named is PRKCD. The settings on record: read-out: apparent Kd, n = 1.
Another assay concerns DYRK1A. The settings on record: read-out: apparent Kd, n = 1.
The next assay relates to CDK7. The settings on record: read-out: apparent Kd, n = 1.
In another assay the test system is MARK4. The settings on record: read-out: apparent Kd; compound concentrations:100 nM and 1000 nM (sheet 'Samples'); n = 1.
A further assay relates to PRKAA1. The note with it: read-out: apparent Kd; compound concentrations:100 nM and 1000 nM (sheet 'Samples'); n = 1.
Another assay deals with PRKD3. The settings on record: read-out: apparent Kd, n = 1.
For another assay, the system named is PRKCQ. The settings on record: read-out: apparent Kd, compound concentrations: 100 nM and 1000 nM (sheet 'Samples'), n = 1.
Another assay concerns STK10. The note with it: read-out: apparent Kd; compound concentrations: 100 nM and 1000 nM (sheet 'Samples'), CATDS: 6.2859781396148603E-2; n = 1.
A further assay concerns PLK4. The note with it: read-out: apparent Kd; compound concentrations: 100 nM and 1000 nM (sheet 'Samples'), CATDS: 5.91687426181325E-2; n = 1.
The test system of a further assay is PTK2. The note with it: read-out: apparent Kd; compound concentrations: 100 nM and 1000 nM (sheet 'Samples'), CATDS: 2.8719302746770599E-2; n = 1.
For another assay, the system named is PIP4K2C. The settings on record: read-out: apparent Kd; compound concentrations: 100 nM and 1000 nM (sheet 'Samples'), CATDS: 0.31006537475482299; n = 1.
The mark [1] stands for this setting: compound concentrations:100 nM and 1000 nM (sheet 'Samples').

Where two headings read alike, the source gives them in different places.

Regarding `NS(=O)(=O)c1ccc(N/C=C2\C(=O)Nc3ccc4ncsc4c32)cc1` [GW297361X], the potency estimated from few doses was 448 nM in the assay with CDKL5 (compound concentrations: 100 nM and 1000 nM (sheet 'Samples'), CATDS: 5.4362762723509199E-2); 799 nM with FLT3 (compound concentrations: 100 nM and 1000 nM (sheet 'Samples'), CATDS: 4.1021562023835299E-2); 106 nM with MYLK3 (compound concentrations: 100 nM and 1000 nM (sheet 'Samples'), CATDS: 0.13217199419509801); 2200 nM in the assay with PRKD2 (compound concentrations: 100 nM and 1000 nM (sheet 'Samples'), CATDS: 2.8859084082920799E-2).

In the case of `COc1ccc(Nc2nccc(NCCNC(=O)Nc3cc(C)ccc3C)n2)cc1` [GSK1379899A], the potency estimated from few doses in the assay with ERCC2 (compound concentrations: 100 nM and 1000 nM (sheet 'Samples'), CATDS: 4.8239081355384503E-2) was 1270 nM; in the assay on FER (CATDS: 5.8591090270846503E-2), 821 nM; with PRKD2 (compound concentrations: 100 nM and 1000 nM (sheet 'Samples'), CATDS: 5.1330821571124501E-2), 1100 nM; with PTK2B (CATDS: 5.6831578265935698E-2) it was 876 nM; with RPS6KA6 (compound concentrations: 100 nM and 1000 nM (sheet 'Samples'), CATDS: 5.53882917247734E-2), 926 nM.

On to `Cc1cc(NC(=O)c2cccc(NC(=O)/C=C/CN(C)C)c2)ccc1Nc1nccc(-c2cccnc2)n1` [JNK-IN-7], for which, in the assay on CDKL5 (setting [1]), the potency estimated from few doses is 958 nM.

`CC(C)(CO)CNC(=O)c1ccc2c(c1)/C(=N/Nc1ccc(S(N)(=O)=O)cc1)C(=O)N2` [GW301784X]: the potency estimated from few doses in the assay on CDKL5 (setting [1]) was 172 nM.

Turning to `Cl.Cl.NC[C@H](CC1CCCCC1)NC(=O)c1ccc(-c2ccnc3[nH]ccc23)s1.NC[C@H](CC1CCCCC1)NC(=O)c1ccc(-c2ccnc3[nH]ccc23)s1` [GSK1581428A], the values for the potency estimated from few doses with LATS1 (setting [1]) and with PRKCD (setting [1]) were 1120 nM and 719 nM, respectively.

For `Cn1cc(C2=C(c3c(S(C)=O)n(C)c4ccccc34)C(=O)NC2=O)c2ccccc21` (centres unmarked) [RO0317379-000], the potency estimated from few doses in the assay with CDKL5 (compound concentrations: 100 nM and 1000 nM (sheet 'Samples'), CATDS: 0.106131192264054) was 1600 nM.

Regarding `O=C1N=C(N[C@@H](CO)Cc2ccccc2)S/C1=C\c1ccc2ncccc2c1` [RO4509200-000], the potency estimated from few doses in the assay on CDKL5 (compound concentrations: 100 nM and 1000 nM (sheet 'Samples'), CATDS: 0.117206813575506) is 975 nM; in the assay on DYRK1A (compound concentrations: 100 nM and 1000 nM (sheet 'Samples'), CATDS: 0.168916103718072), 440 nM.

For the compound `COc1cc[nH]c1/C=C1\C(=O)Nc2ccc(F)c(C#C[C@@H](O)[C@@H](N)[C@@H](C)O)c21` [RO0283120-000], the potency estimated from few doses in the assay with CDK7 (setting [1]) is 445 nM; in the assay with CDKL5 (setting [1]), 32.4 nM; in the assay on ERCC2 (setting [1]) it was 785 nM; in the assay on FLT3 (setting [1]), 59.3 nM; with LATS1 (setting [1]) it was 125 nM; in the assay with MARK4, 703 nM. Also, the potency estimated from few doses in the assay with MYLK3 (setting [1]) was 827 nM; in the assay with PRKAA1, 1040 nM; with PRKD2 (setting [1]), 278 nM; in the assay with PRKD3 (setting [1]), 236 nM.

Turning to `CNCC1CCn2c(c(C3=C(c4cn(C)c5ccccc45)C(=O)NC3=O)c3ccccc32)C1` (centres unmarked) [RO0318676-000], the potency estimated from few doses with CDK7 (compound concentrations: 100 nM and 1000 nM (sheet 'Samples'), CATDS: 3.3814045459066702E-2) was 945 nM; in the assay with ERCC2 (compound concentrations: 100 nM and 1000 nM (sheet 'Samples'), CATDS: 3.3447385930038299E-2) it was 976 nM; with FER (CATDS: 3.4006049633961401E-2), 929 nM; with PRKCD (compound concentrations: 100 nM and 1000 nM (sheet 'Samples'), CATDS: 0.12623439225341199) it was 48.7 nM; in the assay on PRKCQ (CATDS: 0.111424858077941) it was 61.3 nM; in the assay on PTK2B (CATDS: 3.5074234548869702E-2), 849 nM. Also, the potency estimated from few doses with RPS6KA6 (compound concentrations: 100 nM and 1000 nM (sheet 'Samples'), CATDS: 8.7281654841073406E-2) is 98.7 nM.

For the compound `COc1cc[nH]c1/C=C1\C(=O)Nc2ccc(F)c(I)c21` [RO0281567-000], the potency estimated from few doses with FLT3 (compound concentrations: 100 nM and 1000 nM (sheet 'Samples'), CATDS: 0.206841572593601) was 374 nM; with MYLK3 (compound concentrations: 100 nM and 1000 nM (sheet 'Samples'), CATDS: 0.10963488486357401), 1520 nM.

Consider `COc1cc[nH]c1/C=C1\C(=O)Nc2ccc([N+](=O)[O-])c(N3CC[C@@H](O)C3)c21` [RO0504985-000], for which the potency estimated from few doses in the assay on CDKL5 (compound concentrations: 100 nM and 1000 nM (sheet 'Samples'), CATDS: 0.118567124910979) is 46.7 nM; in the assay on FLT3 (compound concentrations: 100 nM and 1000 nM (sheet 'Samples'), CATDS: 3.5682803402027001E-2) it was 989 nM.

As for `CNc1nccc(-c2ccc3c(N)n[nH]c3c2)n1` [GSK2206003A], the potency estimated from few doses in the assay on DYRK1A (compound concentrations: 100 nM and 1000 nM (sheet 'Samples'), CATDS: 5.2030559523690803E-2) was 1370 nM; in the assay on MYLK3 (compound concentrations: 100 nM and 1000 nM (sheet 'Samples'), CATDS: 6.3436586084605395E-2), 601 nM; with STK10, 622 nM.

As for `O=C1N=C(NCc2ccccc2Br)S/C1=C\c1ccc2ncccc2c1` [RO4506918-000], in the assay on DYRK1A (compound concentrations: 100 nM and 1000 nM (sheet 'Samples'), CATDS: 8.9156542240232201E-2), the potency estimated from few doses is 912 nM.

Turning to `NS(=O)(=O)c1ccc(NC=C2C(=O)Nc3ccc4ncsc4c32)cc1` [GW589933X], the potency estimated from few doses in the assay with CDKL5 (compound concentrations: 100 nM and 1000 nM (sheet 'Samples'), CATDS: 7.9596409580243901E-2) is 52.4 nM; in the assay with FLT3 (compound concentrations: 100 nM and 1000 nM (sheet 'Samples'), CATDS: 2.3969492803236899E-2), 581 nM; in the assay on LATS1 (compound concentrations: 100 nM and 1000 nM (sheet 'Samples'), CATDS: 1.9733333265128199E-2), 1020 nM; in the assay with MYLK3 (compound concentrations: 100 nM and 1000 nM (sheet 'Samples'), CATDS: 0.127483608454634), 23.7 nM; in the assay on PRKD2 (compound concentrations: 100 nM and 1000 nM (sheet 'Samples'), CATDS: 1.78038958195245E-2), 1460 nM; in the assay on PRKD3 (compound concentrations: 100 nM and 1000 nM (sheet 'Samples'), CATDS: 1.69814633200863E-2), 1760 nM.

With `Cl.Cn1cc(C2=C(c3c4n(c5ccccc35)CCNC4)C(=O)NC2=O)c2ccccc21` [RO0318365-001], the potency estimated from few doses in the assay with CDK7 (compound concentrations: 100 nM and 1000 nM (sheet 'Samples'), CATDS: 7.1923944144695898E-2) is 734 nM; in the assay with ERCC2 (compound concentrations: 100 nM and 1000 nM (sheet 'Samples'), CATDS: 7.4045119432564296E-2), 696 nM; with FER (CATDS: 6.02044843999179E-2) it was 1060 nM; in the assay with PLK4, 1100 nM; in the assay on PRKCD (compound concentrations: 100 nM and 1000 nM (sheet 'Samples'), CATDS: 4.8671677826933601E-2), 1810 nM; in the assay with PRKCQ (CATDS: 7.9846572084882106E-2), 607 nM. In the assay on PTK2B (CATDS: 6.7595952047570504E-2), the potency estimated from few doses was 828 nM.

Consider `Cc1occc1-c1nc(N)c(OC[C@@H](N)Cc2c[nH]c3ccccc23)cc1-c1cc2c(C)n[nH]c2cn1` [GSK1660450B], for which the potency estimated from few doses is 1790 nM in the assay on DYRK1A (setting [1]); 1110 nM in the assay on MARK4; 8.62 nM in the assay with PRKCD (setting [1]); 386 nM in the assay with PRKD2 (setting [1]); 170 nM in the assay on PRKD3 (setting [1]); 19.1 nM in the assay on RPS6KA6 (setting [1]).

As to `CCC(CC)(CC)n1cnc2c(N)ncnc21` [SKF-97620], the potency estimated from few doses in the assay with PTK2 is 1140 nM.

With `COc1ccc(CNC(=O)NC2CCN(c3ccnc(Nc4cc(OC)c(OC)c(OC)c4)n3)C2)cc1` (centres unmarked) [GSK1379748A], the potency estimated from few doses in the assay on PIP4K2C was 2120 nM.

The values above are taken from paper PMC11062922 (Nature Chemical Biology, 2023).
